About 1,200 (0.86%) of roughly 140,000 compounds were called active. No stated cut-off is given here; in the data, active means activity change below about -25%; inactive means the rest. The sample as a whole holds a higher share of actives than the screen did.

The text below walks through data of PubChem BioAssay AID1645851 (National Center for Advancing Translational Sciences (NCATS), 2021).
On the % scale 0 is the no-effect control and ±100 the full control effect.

In this assay the target is Inositol hexakisphosphate kinase 1 (Homo sapiens) (UniProt Q92551). Put plainly: Primary qHTS assay for small molecule inhibitors of Inositol hexaphosphate kinase 1 (IP6K1). Further: series mostly up to about 58 µM. Conditions: ADP-Glo luminescence, 2 h, stronger effect = lower value. The gist of the method: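 ADP-Glo luminescence measures ADP made by human IP6K1 during a 2 h RT reaction with ATP/IP6 (mix at 1.3 mM/130 uM); top library doses 57.5 and 19.1 uM final.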
Inositol hexakisphosphate kinase 1 (Homo sapiens), sequence (Q92551 whole entry, looked up): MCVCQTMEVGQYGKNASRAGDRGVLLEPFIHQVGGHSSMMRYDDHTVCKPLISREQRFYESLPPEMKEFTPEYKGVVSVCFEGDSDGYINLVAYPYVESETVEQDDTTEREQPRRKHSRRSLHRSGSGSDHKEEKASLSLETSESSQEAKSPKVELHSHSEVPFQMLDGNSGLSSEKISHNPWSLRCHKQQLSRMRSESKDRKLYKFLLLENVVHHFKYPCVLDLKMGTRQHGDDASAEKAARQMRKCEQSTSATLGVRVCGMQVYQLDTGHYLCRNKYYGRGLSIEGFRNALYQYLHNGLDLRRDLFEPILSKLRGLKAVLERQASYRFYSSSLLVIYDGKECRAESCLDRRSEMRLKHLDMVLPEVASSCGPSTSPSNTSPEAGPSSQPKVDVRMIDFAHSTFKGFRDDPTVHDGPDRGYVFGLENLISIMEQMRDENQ
On the technique in general: Quantitative high-throughput screening tests each substance at several concentrations.
Take `COCCNC(=O)c1cc(-c2cccc(Cl)c2)on1`: the activity change was -0.0295% (inactive). For the compound `CCOc1cccc2c1N[C@@H](c1ccc(C(=O)O)cc1)[C@H]1CC=C[C@@H]21`, the activity change was -85.5% (active). Turning to `C(=C\c1ccccc1)/CN1CCN(c2ncncn2)CC1`, the activity change was -5.21% (inactive). The same measure for `FC(F)(F)c1ccc(CN2CCC3(CC(c4cccc(C(F)(F)F)c4)=NO3)C2)cc1` (stereo unspecified): -5.41% (inactive); for `CCOC(=O)c1cc(-c2ccc(OC)c(S(=O)(=O)Nc3ccc(OC)cc3OC)c2)on1`: 1.78% (inactive); for `O=C(NCC1CCOCC1)Nc1cccc(Cl)c1`: 18.6% (inactive).

For the compound `Cc1ccccc1N1CCCN(Cc2nc(-c3ccccn3)no2)CC1`, the activity change is -0.56% (inactive). In the case of `CCNC(=O)CCc1c(CC)nn(-c2ccc(F)cc2)c1Oc1ccccc1`, the activity change was 1.63% (inactive). The same measure for `Cn1nc(C2CCCN(C(=O)NCc3ccccc3)C2)n(Cc2ccccc2)c1=O` (stereo unspecified): -4.56% (inactive). Turning to `O=C(Nc1ccc(C(=O)O)c(O)c1)c1ccccc1`, the activity change was 7.03% (inactive). In the case of `O=C(Nc1cc(-c2ccncc2)nn1-c1ccccc1)c1ccccc1F`, the activity change was -7.37% (inactive). The same measure for `O=C(CC1CCCN(c2cnn(CC3CC3)c(=O)c2)C1)N1CCCC1` (stereo unspecified): 15.7% (inactive); for `CCc1ccc(N2C(=O)CN(S(=O)(=O)CC)CC2(C)C(=O)NC2CCCCC2)cc1` (stereo unspecified): -13.3% (inactive); for `O=C(Nc1cccc(NC(=O)c2ccc(Br)cc2)c1)c1ccccc1`: -16% (inactive).

On to `COc1ccc(NC(=O)N2CCC(CC(=O)NCc3ccccc3)C2)cc1OC` (stereo unspecified), for which the activity change was -12.4% (inactive). As for `COc1ccc(Cl)cc1-c1ccc2c(c1)C(=O)N1CCN(C(=O)CSC)C[C@@H]1C(=O)N2`, the activity change was -8.89% (inactive). With `C#C[C@]1(O)CC[C@H]2[C@@H]3CCC4=C/C(=N/O)CC[C@@H]4[C@H]3CC[C@@]21CC` the figure was -79.6% (active); with `CCCS(=O)(=O)N1CCC(N2CC(OCCOC)C23CCCCC3)CC1` (stereo unspecified), -5.2% (inactive); with `Cc1cn2nc(C(=O)Nc3cc(F)cc(F)c3)cc2c(N(C)Cc2ccccc2)n1`, -5.8% (inactive).

As for `Cc1ccccc1CC(=O)N1CCCC(n2cc(-c3nc(-c4ccccc4)no3)nn2)C1` (stereo unspecified), the activity change is 9.4% (inactive).

As to `CCOC(=O)c1cc2c(=O)n3ccccc3nc2n(Cc2ccco2)c1=NC(=O)c1ccc(F)cc1`, the activity change is -40.8% (active). The same measure for `N#Cc1ccc(CN2CC(Oc3ccc(F)cc3F)C2)cc1`: -14.3% (inactive); for `O=C(NCc1ccc2c(c1)OCO2)C1CCCN(Cc2cccc(-c3cccs3)c2)C1` (stereo unspecified): -3.87% (inactive); for `CCN(Cc1ccccc1)C(=O)CCc1ccc2c(c1)CN(C(=O)NC(C)C)CCO2`: -13.8% (inactive). In the case of `CN(c1ccccc1)c1cc(=O)c2ccnc(-c3ccc(CO)cc3)c2o1`, the activity change was -7.57% (inactive). Regarding `COCCO[C@H]1C(=O)N(C2CCN(C(=O)c3ccsc3)CC2)[C@H]1c1ccncc1`, the activity change is 6.99% (inactive). Take `CCOc1cccc2c1OC[C@@H]1CN(CCOC)C(=O)CCN(C(=O)c3ccccc3OC)[C@H]21`: the activity change was -8.59% (inactive).

Consider `Cc1oc(C(O)c2ccccc2)nc1C(=O)Nc1ccc2c(c1)CC(=O)N2` (stereo unspecified), for which the activity change is 9.78% (inactive). Regarding `CCCC(C)N1CC2(CCN(C(=O)c3csc(C(C)C)n3)CC2)OC1=O` (stereo unspecified), the activity change is 4.73% (inactive). Consider `CC1=C[C@@H](CNC(C)C)[C@H](C(C)C)C[C@H]1Cc1nnc(-c2ccc(N(C)C)cc2)o1`, for which the activity change was -0.243% (inactive).

For the compound `COC(=O)NC1CCN(Cc2ccc(-c3cc(F)ccc3OC)cc2)C1` (stereo unspecified), the activity change was 6.69% (inactive). With `CC(C)(Oc1nn(Cc2cccc(Cl)c2)c2ccccc12)C(=O)Nc1cccnc1` the figure was -0.544% (inactive). For the compound `O=C(NCc1cccc(Cl)c1)c1ccc2nccn2c1`, the activity change was -8.99% (inactive). In the case of `CCOc1ncccc1C(=O)N1CCN(Cc2ccccc2)CC(O)C1` (stereo unspecified), the activity change was -34.4% (active). Take `Cc1n[nH]c(C)c1CNC(=O)C1Cn2cccc2C(=O)N1Cc1ccccc1` (stereo unspecified): the activity change is -3.14% (inactive).

Turning to `Cc1cccc(C(=O)N2CCC3(CC2)CC(c2ccccc2)CN(C)C3)n1` (stereo unspecified), the activity change is -35.9% (active). With `CC(C)(C)OC(=O)N1CCC(c2c(C(=O)NCc3ccccn3)cnn2-c2ccc(F)cc2)CC1` the figure was -1.08% (inactive); with `CCOC(=O)c1cc2c(=O)n3ccccc3nc2n(CC2CCCO2)c1=NC(=O)c1ccc(C(C)(C)C)cc1` (stereo unspecified), -2.99% (inactive).

Turning to `Cc1cc(N2CCC3(CC2)CC(c2ccccc2)C(=O)N3C)ncn1` (stereo unspecified), the activity change was 10.4% (inactive). As to `CCOC(=O)c1ccc(NC(=O)c2csc3c2CCCCC3)cc1`, the activity change was 3.62% (inactive). With `CN(CC1CCN(CCc2cccc(F)c2)CC1)C(=O)c1cn2cccnc2n1` the figure was 28.9% (inactive); with `CN(C)[C@@H]1C(=O)C(C(N)=O)=C(O)[C@@]2(O)C(=O)C3=C(O)c4c(O)ccc(Cl)c4[C@@H](O)[C@H]3C[C@@H]12`, -40.7% (active). As to `COc1ccccc1-c1ccc(CN2CCC(NC(=O)c3ccc(Cl)nc3)C2)cc1` (stereo unspecified), the activity change was 8.29% (inactive). As to `CC1=C(C(=O)N(C)C)C(c2ccc(Cl)cc2)N2C(CC(=O)NC(C)c3ccccc3)=CSC2=N1` (stereo unspecified), the activity change was 33.5% (inactive). As to `Cc1ccncc1C(=O)N1CCC(Cn2c(C)cnc2-c2cccnc2)CC1`, the activity change is 7.69% (inactive). Regarding `O=c1cc(N2CCOCC2)oc2c(NCc3ccncc3)nccc12`, the activity change is -7.16% (inactive).

With `C=CCCC(CN1CCCC1)Oc1ncc(F)c(N2CCCC2)n1` (stereo unspecified), the activity change is -2.11% (inactive). On to `CCC(=O)Nc1cccc(-c2nc3cc(C)ccc3o2)c1`, for which the activity change was -27.3% (active).

Turning to `CCCS(=O)(=O)c1ncc(Cl)c(C(=O)Nc2scc(-c3ccccc3)c2C(=O)OCC)n1`, the activity change was -31.2% (active). With `COC[C@H]1C[C@@H](NC(=O)c2ccc(C#N)cc2)[C@H](O)[C@@H]1O` the figure was -1.35% (inactive); with `CCOc1ccc(C(=O)N2CCC(c3n[nH]c(=O)n3-c3ccccc3)CC2)cc1OCC`, -6.36% (inactive).
